For 7 compounds, inhibition results are on record in ChEMBL document CHEMBL1961873, “Compounds: GSK PKIS; Assays: Nanosyn kinase panel” (2012).

Test [1] has as its target T1, Serine/threonine-protein kinase D2 (Homo sapiens) (UniProt Q9BZL6).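 Note: mean value of PRKD2 inhibition, from the GSK PKIS screening panel.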
T1 sequence (whole entry): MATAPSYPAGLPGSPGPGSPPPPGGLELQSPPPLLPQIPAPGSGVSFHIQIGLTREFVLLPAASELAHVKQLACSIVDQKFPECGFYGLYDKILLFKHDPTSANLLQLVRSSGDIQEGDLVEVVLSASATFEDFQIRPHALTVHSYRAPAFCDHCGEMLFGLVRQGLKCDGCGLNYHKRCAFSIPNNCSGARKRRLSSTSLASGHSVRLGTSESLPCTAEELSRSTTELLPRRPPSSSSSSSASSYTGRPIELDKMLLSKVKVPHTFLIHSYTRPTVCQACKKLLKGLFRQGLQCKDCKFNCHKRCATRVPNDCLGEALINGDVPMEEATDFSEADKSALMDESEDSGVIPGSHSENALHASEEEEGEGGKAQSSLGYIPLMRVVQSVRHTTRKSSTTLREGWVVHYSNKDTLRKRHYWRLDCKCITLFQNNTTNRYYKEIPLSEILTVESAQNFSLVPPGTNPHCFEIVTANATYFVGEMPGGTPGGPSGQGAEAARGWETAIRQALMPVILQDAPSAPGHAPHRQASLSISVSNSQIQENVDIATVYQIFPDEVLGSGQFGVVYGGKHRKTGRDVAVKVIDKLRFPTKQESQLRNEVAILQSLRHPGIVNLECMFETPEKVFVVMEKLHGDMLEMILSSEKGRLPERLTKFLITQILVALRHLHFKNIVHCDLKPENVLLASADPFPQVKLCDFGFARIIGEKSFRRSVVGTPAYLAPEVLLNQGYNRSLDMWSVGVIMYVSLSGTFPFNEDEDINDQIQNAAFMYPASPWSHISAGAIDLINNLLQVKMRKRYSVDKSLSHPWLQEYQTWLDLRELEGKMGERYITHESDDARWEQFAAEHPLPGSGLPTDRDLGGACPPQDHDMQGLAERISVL
The settings on record: at 1 µM.

Test [2] addresses T2, Serine/threonine-protein kinase D3 (Homo sapiens) (UniProt O94806).
T2 sequence (whole entry): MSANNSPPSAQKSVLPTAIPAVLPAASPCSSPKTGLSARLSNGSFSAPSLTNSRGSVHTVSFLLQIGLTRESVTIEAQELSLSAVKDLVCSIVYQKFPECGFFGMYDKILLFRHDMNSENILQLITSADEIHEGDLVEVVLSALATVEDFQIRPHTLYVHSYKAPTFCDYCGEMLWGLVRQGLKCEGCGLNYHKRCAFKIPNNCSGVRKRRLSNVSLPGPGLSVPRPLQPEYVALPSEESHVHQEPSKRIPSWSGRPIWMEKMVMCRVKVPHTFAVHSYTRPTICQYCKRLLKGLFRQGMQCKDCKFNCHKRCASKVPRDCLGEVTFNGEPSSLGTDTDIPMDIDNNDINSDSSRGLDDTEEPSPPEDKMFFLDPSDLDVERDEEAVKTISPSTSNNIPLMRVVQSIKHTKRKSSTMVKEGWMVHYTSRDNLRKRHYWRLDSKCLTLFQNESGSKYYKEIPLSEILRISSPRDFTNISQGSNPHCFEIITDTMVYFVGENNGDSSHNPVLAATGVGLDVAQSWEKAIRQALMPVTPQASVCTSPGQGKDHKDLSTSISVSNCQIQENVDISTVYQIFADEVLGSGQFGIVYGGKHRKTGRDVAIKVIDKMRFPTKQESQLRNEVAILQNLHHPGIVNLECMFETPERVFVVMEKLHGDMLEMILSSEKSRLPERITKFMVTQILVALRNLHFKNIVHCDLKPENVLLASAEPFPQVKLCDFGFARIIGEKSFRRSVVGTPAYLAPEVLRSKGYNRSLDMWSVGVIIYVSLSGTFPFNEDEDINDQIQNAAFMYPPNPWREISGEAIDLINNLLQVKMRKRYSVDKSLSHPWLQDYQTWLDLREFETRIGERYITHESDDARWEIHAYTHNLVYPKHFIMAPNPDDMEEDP
The following applies: at 0.1 µM.

Test [3] deals with T2, Serine/threonine-protein kinase D3 (Homo sapiens). The following applies: at 1 µM.
Test [4] deals with T3, cGMP-dependent protein kinase 1 (Homo sapiens) (UniProt Q13976).
T3 sequence (whole entry): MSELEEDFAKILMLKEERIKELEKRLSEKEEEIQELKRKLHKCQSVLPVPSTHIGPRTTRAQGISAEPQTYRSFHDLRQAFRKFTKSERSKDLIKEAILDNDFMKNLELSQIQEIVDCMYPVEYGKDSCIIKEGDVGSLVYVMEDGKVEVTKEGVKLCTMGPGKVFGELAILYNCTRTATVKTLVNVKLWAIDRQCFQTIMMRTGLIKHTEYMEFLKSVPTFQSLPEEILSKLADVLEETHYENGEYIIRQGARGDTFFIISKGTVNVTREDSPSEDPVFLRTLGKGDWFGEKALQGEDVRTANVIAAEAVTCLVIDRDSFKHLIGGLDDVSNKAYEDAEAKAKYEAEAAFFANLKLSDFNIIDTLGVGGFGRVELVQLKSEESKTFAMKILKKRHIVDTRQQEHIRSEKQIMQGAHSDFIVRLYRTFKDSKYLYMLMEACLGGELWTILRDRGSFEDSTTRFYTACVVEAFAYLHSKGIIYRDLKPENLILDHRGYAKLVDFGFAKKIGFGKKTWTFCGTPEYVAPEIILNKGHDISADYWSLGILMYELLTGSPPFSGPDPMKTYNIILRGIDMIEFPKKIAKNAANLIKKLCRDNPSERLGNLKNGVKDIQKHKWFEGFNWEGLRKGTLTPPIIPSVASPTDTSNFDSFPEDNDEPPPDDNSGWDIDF
The following applies: at 0.1 µM.

The target of test [5] is T3, cGMP-dependent protein kinase 1 (Homo sapiens). The following applies: at 1 µM.
For test [6], the target named is T4, cGMP-dependent protein kinase 2 (Homo sapiens) (UniProt Q13237).
T4 sequence (whole entry): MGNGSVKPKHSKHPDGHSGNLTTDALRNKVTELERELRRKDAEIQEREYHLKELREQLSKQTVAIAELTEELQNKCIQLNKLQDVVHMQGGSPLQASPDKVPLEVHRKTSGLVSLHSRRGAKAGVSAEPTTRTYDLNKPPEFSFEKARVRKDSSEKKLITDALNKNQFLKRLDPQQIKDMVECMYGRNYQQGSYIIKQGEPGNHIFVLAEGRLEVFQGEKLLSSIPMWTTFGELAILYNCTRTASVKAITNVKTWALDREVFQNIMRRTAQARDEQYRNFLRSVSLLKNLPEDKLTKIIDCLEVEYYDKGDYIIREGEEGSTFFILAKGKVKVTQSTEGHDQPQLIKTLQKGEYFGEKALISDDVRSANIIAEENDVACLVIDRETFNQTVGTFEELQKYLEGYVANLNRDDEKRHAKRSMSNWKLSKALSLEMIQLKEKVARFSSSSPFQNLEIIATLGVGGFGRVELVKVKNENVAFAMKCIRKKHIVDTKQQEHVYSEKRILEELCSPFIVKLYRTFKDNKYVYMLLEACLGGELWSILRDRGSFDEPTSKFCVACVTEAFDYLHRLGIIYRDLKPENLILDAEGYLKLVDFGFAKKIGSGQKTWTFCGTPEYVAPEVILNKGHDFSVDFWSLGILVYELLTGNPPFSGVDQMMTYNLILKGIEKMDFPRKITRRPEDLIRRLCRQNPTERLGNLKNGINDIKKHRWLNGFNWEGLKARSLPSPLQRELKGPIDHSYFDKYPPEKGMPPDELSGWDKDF
The following applies: at 0.1 µM.

Test [7] concerns the target T4, cGMP-dependent protein kinase 2 (Homo sapiens). The settings on record: at 1 µM.
For test [8], the target named is T5, cAMP-dependent protein kinase catalytic subunit PRKX (Homo sapiens) (UniProt P51817).
T5 sequence (whole entry): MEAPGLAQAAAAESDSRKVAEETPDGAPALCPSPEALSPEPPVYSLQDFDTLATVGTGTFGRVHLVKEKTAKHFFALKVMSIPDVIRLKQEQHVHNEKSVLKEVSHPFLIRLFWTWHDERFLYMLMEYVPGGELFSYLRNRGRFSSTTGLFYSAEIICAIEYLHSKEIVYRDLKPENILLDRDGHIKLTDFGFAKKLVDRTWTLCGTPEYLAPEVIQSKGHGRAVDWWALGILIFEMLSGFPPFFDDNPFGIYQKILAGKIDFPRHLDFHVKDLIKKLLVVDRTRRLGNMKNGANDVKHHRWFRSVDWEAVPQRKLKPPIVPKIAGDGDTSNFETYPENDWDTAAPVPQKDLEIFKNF
The settings on record: at 0.1 µM.

Test [9] concerns the target T5, cAMP-dependent protein kinase catalytic subunit PRKX (Homo sapiens). The settings on record: at 1 µM.
Test [10] deals with Rho-associated protein kinase 1 (Homo sapiens) (UniProt Q13464). The following applies: at 0.1 µM.
Rho-associated protein kinase 1 (Homo sapiens), sequence (Q13464 2-1354 limits assumed): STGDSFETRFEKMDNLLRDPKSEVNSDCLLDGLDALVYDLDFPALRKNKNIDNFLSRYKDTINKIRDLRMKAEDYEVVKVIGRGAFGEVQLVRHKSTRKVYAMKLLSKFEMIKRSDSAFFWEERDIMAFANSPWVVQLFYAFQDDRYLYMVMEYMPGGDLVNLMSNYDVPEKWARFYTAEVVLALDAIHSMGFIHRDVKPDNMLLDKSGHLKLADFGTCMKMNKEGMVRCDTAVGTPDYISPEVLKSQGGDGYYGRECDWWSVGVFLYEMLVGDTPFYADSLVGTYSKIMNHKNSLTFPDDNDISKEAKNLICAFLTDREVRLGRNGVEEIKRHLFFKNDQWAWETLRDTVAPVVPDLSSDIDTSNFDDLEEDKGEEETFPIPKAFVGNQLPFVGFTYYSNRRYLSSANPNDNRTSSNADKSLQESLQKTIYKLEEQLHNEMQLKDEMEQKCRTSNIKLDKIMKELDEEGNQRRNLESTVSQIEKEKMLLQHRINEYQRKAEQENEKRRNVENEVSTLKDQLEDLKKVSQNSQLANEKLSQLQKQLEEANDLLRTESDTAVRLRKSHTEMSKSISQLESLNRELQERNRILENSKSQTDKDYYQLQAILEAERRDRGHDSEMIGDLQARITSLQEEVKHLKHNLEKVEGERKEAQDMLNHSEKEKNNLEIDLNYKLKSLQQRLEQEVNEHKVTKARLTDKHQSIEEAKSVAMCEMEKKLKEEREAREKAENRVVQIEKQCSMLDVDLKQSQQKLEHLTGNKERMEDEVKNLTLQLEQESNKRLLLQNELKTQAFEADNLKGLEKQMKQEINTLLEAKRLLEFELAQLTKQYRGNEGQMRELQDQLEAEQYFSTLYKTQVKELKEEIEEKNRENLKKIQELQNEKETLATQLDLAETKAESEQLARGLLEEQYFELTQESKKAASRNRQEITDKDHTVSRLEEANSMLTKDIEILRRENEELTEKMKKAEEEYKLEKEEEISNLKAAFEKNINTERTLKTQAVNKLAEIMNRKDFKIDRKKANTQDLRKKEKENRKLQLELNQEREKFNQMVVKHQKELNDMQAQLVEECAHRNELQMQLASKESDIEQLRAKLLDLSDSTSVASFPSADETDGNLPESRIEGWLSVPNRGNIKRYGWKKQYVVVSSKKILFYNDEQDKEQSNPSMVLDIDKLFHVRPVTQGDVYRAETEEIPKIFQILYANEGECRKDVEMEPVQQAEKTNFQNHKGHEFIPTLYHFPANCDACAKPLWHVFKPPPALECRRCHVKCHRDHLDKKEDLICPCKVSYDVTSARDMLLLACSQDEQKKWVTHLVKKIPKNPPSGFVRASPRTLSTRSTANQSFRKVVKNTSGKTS

Regarding `CCn1c(-c2nonc2N)nc2c(C#CC(C)(C)O)nc(O[C@@H](CN)c3ccccc3)cc21`, the inhibition worked out at 66.3% in test [1]; 10.9% in test [2]; 64.3% in test [3]; 68.7% in test [4]; 81.1% in [5]; 67.9% in [6]. For the same compound, the inhibition was 84.4% in test [7], 82.3% in test [8], 88.2% in test [9] and 9.16% in test [10].
`Cc1cc(-c2ccco2)cc(C)c1/C=C/c1cncc(-c2nn[nH]n2)c1`: the inhibition in [1] is 2.37%; in [2], 2.09%; in [3] it was 1.22%; in [4], -0.2%; in [5], -0.46%; in test [6] it was 0.23%. For the same compound, the inhibition in test [7] was -1.21%; in test [8] it was 0.69%; in test [9] it was -0.08%; in test [10], 0.84%.
For `CCn1c(-c2nonc2N)nc2c(C#CC(C)(C)O)ncc(OC[C@@H]3CCCN3)c21`, the inhibition in test [1] was found to be 12.6%; in test [2] it was 2.38%; in test [3] it was 15.9%; in test [4], 49.9%; in test [5] it was 76.4%; in test [6], 65.7%. The inhibition is 76.5% in test [7], 77% in test [8], 85.4% in test [9] and 1.1% in [10].
On to `Fc1ccc(-c2ncn(C3CCNCC3)c2-c2ccnc(Oc3ccccc3)n2)cc1`, for which the inhibition in [1] was 4.29%; in test [2] it was -1.84%; in [3], 2.37%; in test [4], 0.84%; in test [5], 0.86%; in test [6] it was 0.69%. The inhibition in test [7] amounted to 0.2%; in test [8], 1.64%; in test [9], 1.63%; in [10], 0.65%.
As for `COc1cccc(COc2cc(-n3cnc4ccccc43)sc2C(N)=O)c1`, the inhibition is 0.96% in [1]; 0.24% in test [2]; 0.32% in test [3]; 0.58% in test [4]; -0.92% in test [5]; 1.93% in test [6]. The inhibition is -0.04% in test [7], 1.72% in test [8], 1.42% in test [9] and -0.06% in test [10].
With `CCn1c(-c2nonc2N)nc2c(C#CCN)ncc(OCCCN)c21`, the inhibition in test [1] was 0.48%; in test [2] it was -2.29%; in [3] it was -1.06%; in test [4], 8.62%; in [5] it was 38%; in test [6] it was 37.1%. The inhibition in test [7] amounted to 74.6%; in test [8], 4.23%; in test [9], 18.9%; in test [10], 7.73%.
For `NS(=O)(=O)c1ccc(N/C=C2\C(=O)Nc3ccc4ncsc4c32)cc1`, the inhibition in test [1] was found to be 58.2%; in [2] it was 13.7%; in test [3], 54.2%; in test [4] it was 4.89%; in test [5], 16.7%; in test [6], 9.85%. Further, the inhibition in test [7] turned out to be 47.9%; in test [8] it was 2.57%; in [9], 6.55%; in test [10], 6.26%.

Usually inhibition stands for the change of the read-out against control, counted positive when it falls.
